Here are results for 9 molecules from PubChem BioAssay (NCATS).

Experiment [1] has as its target Glucocorticoid receptor (Homo sapiens) (UniProt P04150). Nature of the experiment: qHTS assay for small molecule antagonists of glucocorticoid receptor signaling (AID 588533; active = well fitted inhibition curve with a large enough effect in the signal ratio, with a control signal flat, not every such curve was filed as active; the % refers to the signal ratio;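 also: cells stimulated with 2 nM dexamethasone as agonist; % is scaled to controls: 0 for no effect and ±100 for the full control effect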). A digest of the protocol: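 Antagonist-mode qHTS: compound titrations added to GRE-bla HeLa cells, then dexamethasone 2 nM final; 18 h, 37 C. CCF4 FRET fluorescence normalized to dexamethasone and DMSO; IC50 from Hill fit.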

Experiment [2] in a line: qHTS assay for small molecule antagonists of peroxisome proliferator-activated receptor delta signaling (AID 588535; active = well fitted inhibition curve with a large enough effect in the signal ratio, with a control signal flat, not every such curve was filed as active; the % refers to the signal ratio;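 as to max response: cells co-treated with a PPAR-delta agonist as stimulator during compound exposure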). As to conditions: HEK293T PPARd-UAS-bla, beta-lactamase FRET ratio, 18 h; 460 nm channel. A digest of the protocol:
(§1)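 Cell-based beta-lactamase assay in antagonist mode: 4000 HEK293T PPAR-delta-UAS-bla cells per well, 5 hr preincubation then 18 hr compound incubation at 37 C. IC50 obtained by Hill equation fitting.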
(Quantitative high-throughput screening tests each substance at several concentrations.)

Experiment [3] has as its target Peroxisome proliferator-activated receptor delta (Homo sapiens) (UniProt Q03181). The experiment is described as above. A digest of the protocol: as §1
Experiment [4] has as its target Vitamin D3 receptor (Homo sapiens) (UniProt P11473). Kind of experiment: qHTS assay for small molecule antagonists of vitamin D receptor signaling (AID 588541).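 Also: receptor activated by calcitriol during compound treatment; series mostly up to about 77 µM; % is scaled to controls: 0 for no effect and ±100 for the full control effect.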 A digest of the protocol:
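Antagonist-mode beta-lactamase reporter assay: HEK293T VDR-UAS-bla cells were exposed to titrated compound alongside 1-alpha,25-dihydroxyvitamin D3 at 3 nM final for 16 h. Values were normalized to the 50 nM agonist control and DMSO basal, with IC50 and efficacy from Hill equation fits.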

Experiment [5] has the same target. Nature of the experiment: qHTS assay for small molecule agonists of vitamin D receptor signaling (AID 588543).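 Also: 0% = DMSO basal and 100% = reference agonist control.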 A digest of the protocol: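 β-lactamase reporter, VDR-UAS-bla HEK293T, agonist mode. Cells plated 5 h at 37 °C, compound titration 16 h at 37 °C, CCF4 dye 2 h RT, ratio 460/530 nm. Hill fit → EC50, efficacy vs 50 nM 1α,25-(OH)2D3.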
The nature of experiment [6]: qHTS assay for small molecule agonists of retinoid X receptor alpha signaling (AID 588544).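 As to activation: 0% = DMSO basal wells and 100% = reference agonist.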 As to conditions: HEK293T RXRa-UAS-bla, beta-lactamase reporter, 18 h; 530 nm emission.
The target in experiment [7] is Retinoic acid receptor RXR-alpha (Homo sapiens) (UniProt P19793). The experiment is described as above.
Retinoic acid receptor RXR-alpha (Homo sapiens), sequence (P19793 whole entry, looked up): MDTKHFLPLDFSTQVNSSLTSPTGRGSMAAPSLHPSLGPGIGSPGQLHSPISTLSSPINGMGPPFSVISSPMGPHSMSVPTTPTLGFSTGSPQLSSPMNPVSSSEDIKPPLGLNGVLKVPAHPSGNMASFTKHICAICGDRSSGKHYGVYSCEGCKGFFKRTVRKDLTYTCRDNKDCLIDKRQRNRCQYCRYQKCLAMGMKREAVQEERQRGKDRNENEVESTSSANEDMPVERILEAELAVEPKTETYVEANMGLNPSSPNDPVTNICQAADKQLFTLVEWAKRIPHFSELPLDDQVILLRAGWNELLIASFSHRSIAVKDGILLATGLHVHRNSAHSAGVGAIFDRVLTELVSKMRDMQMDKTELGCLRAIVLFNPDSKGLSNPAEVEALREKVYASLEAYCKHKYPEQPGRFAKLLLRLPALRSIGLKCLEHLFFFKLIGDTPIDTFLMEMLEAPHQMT
Experiment [8] deals with Thyroid hormone receptor beta (Homo sapiens) (UniProt P10828). Nature of the experiment: qHTS assay for small molecule agonists of thyroid hormone receptor beta signaling (AID 588545).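 Also: 0% = DMSO only and 100% = 10 nM T3.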 In outline: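 TR-UAS-bla GripTite HEK 293 cells (2500/well, medium with 2% charcoal/dextran FBS) were treated in agonist mode for 18 h at 37 C, titrated. Beta-lactamase was read by CCF4 ratio after 2 h; normalized to 10 nM T3 (100%) and DMSO, Hill-fitted for EC50 and efficacy.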
Thyroid hormone receptor beta (Homo sapiens), sequence (P10828 whole entry, looked up): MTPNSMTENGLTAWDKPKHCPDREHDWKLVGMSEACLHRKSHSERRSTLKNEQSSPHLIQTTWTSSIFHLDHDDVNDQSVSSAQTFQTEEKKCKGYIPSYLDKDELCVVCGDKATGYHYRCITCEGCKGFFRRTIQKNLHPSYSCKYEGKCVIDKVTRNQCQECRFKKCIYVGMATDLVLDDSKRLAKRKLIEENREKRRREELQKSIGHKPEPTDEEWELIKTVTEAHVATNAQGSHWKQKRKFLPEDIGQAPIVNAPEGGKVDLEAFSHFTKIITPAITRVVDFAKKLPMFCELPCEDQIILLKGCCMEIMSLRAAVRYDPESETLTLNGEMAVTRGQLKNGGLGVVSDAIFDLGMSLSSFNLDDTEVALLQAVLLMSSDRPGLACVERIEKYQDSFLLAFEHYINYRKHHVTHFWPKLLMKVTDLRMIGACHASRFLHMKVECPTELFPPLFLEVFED

The nature of experiment [9]: qHTS assay for small molecule antagonists of retinoid X receptor alpha signaling (AID 588546; active = well fitted inhibition curve with a large enough effect in the signal ratio, with a control signal flat, not every such curve was filed as active; the % refers to the signal ratio;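 also: cells stimulated with 9-cis-retinoic acid as agonist; % is scaled to controls: 0 for no effect and ±100 for the full control effect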). As to conditions: HEK293T RXRa-UAS-bla, beta-lactamase ratio, antagonist mode; measured here: W530 green channel, cytotoxicity proxy. A digest of the protocol: (§2)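 Beta-lactamase reporter inhibition, read as CCF4 fluorescence ratio (ex 405, em 460/530 nm) after 2 h at RT. HEK293T UAS-bla cells, 2500/well, were stimulated with 9-cis-RA at 500 or 100 nM final alongside test compound for 18 h at 37 C.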

Experiment [10] deals with Retinoic acid receptor RXR-alpha (Homo sapiens) (UniProt P19793). Described as above. As to conditions: HEK293T RXRa-UAS-bla, beta-lactamase ratio, antagonist mode. In outline:
as §2

In experiment [11] the target is Thyroid hormone receptor beta (Homo sapiens) (UniProt P10828). Kind of experiment: qHTS assay for small molecule antagonists of thyroid hormone receptor beta signaling (AID 588547; active = well fitted inhibition curve with a large enough effect in the signal ratio, with a control signal flat, not every such curve was filed as active; the % refers to the signal ratio;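 also: cells stimulated with 0.4 nM T3 agonist during compound exposure; series mostly up to about 77 µM; % is scaled to controls: 0 for no effect and ±100 for the full control effect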). Particulars: TR-UAS-bla HEK293, beta-lactamase ratio, antagonist mode, 18 h. In outline: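 Inhibition of T3-driven (0.4nM final) beta-lactamase reporter activity was measured over 0.59 nM to 92 uM compound after 18 h at 37 C. The cells were GripTite HEK293 TR-UAS-bla in charcoal/dextran-stripped serum, with CCF4 ratio read-out and IC50 from Hill fits.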

Experiment [12] in a line: qHTS assay for small molecule activators of the p53 signaling pathway (AID 651743; active = well fitted activation curve with a large enough effect in the signal ratio, not every such curve was filed as active; the % refers to the signal ratio; also: series mostly up to about 92 µM; % of control where 0% means no effect). Particulars: HCT-116 p53RE-bla, beta-lactamase FRET ratio, 16 h; stronger effect = higher value. A digest of the protocol:
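Screen for p53 pathway agonists uses stably transfected p53RE-bla HCT-116 cells, 4,000 per well, treated 16 h at 37 C with compounds in DMSO.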

The nature of experiment [13]: qHTS assay for small molecule activators of the nuclear factor-kappa B (NF-kB) signaling pathway (AID 651749; active = well fitted activation curve with a large enough effect in the signal ratio; the % refers to the signal ratio; also: series mostly up to about 77 µM; % of control where 0% means no effect). As to conditions: NF-kB-bla ME-180 cells, beta-lactamase FRET ratio, 16 h; stronger effect = higher value. A digest of the protocol: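 Stably transfected ME-180 line; NF-kB response element upstream of beta-lactamase. Treatment: compound or DMSO, 16 hr. Detection: fluorescent FRET substrate.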

Experiment [14] has as its target Peroxisome proliferator-activated receptor gamma (Homo sapiens) (UniProt P37231). Nature of the experiment: qHTS assay for small molecule agonists of peroxisome proliferator-activated receptor gamma signaling (AID 588536; active = well fitted curve in the direction sought with a large enough effect in the signal ratio, with a control signal flat, not every such curve was filed as active; the % refers to the signal ratio;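 also: 0% = DMSO basal wells and 100% = rosiglitazone at 2 µM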). In outline:
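GeneBLAzer PPAR-gamma-UAS-bla HEK293 cells in 1% charcoal/dextran-treated FBS medium were treated 16 h at 37 C with compounds. Beta-lactamase activity was read by CCF4 ratio (460/530 nm). Response was normalized to 2 uM rosiglitazone (100%) and DMSO, then Hill-fitted for EC50 and efficacy.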

The target is the same in experiment [15]. Nature of the experiment: qHTS assay for small molecule antagonists of peroxisome proliferator-activated receptor gamma signaling (AID 588537; active = well fitted inhibition curve with a large enough effect in the signal ratio, with a control signal flat, not every such curve was filed as active; the % refers to the signal ratio;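 also: reporter cells co-stimulated with 50 nM rosiglitazone agonist during compound treatment; % of control where 0% means no effect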). In outline:
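Inhibitors of agonist-stimulated UAS-bla reporter activity were sought in HEK293 cells; rosiglitazone (50 nM) defined full signal and DMSO baseline. Curves fitted to Hill model gave IC50 and efficacy.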

The target of experiment [16] is Voltage-gated inwardly rectifying potassium channel KCNH2 (Homo sapiens) (UniProt Q12809). Kind of experiment: qHTS Assay for Small Molecule Inhibitors of the Human hERG Channel Activity (AID 588834; active = well fitted inhibition curve with a large enough effect;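 also: top concentration of the series differs between compounds; % is scaled to controls: 0 for no effect and ±100 for the full control effect; lower thallium flux fluorescence means stronger hERG block; nearly all actives have a fitted effect of over 50% in size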). In outline:
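Concentration-response qHTS measuring drop in thallium-sensitive dye signal. U2OS cells carrying BacMam hERG; compound exposure ~10 min, then stimulation buffer and 2 min read at 1 sec intervals.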

A short description of experiment [17]: qHTS assay for small molecule agonists of the antioxidant response element (ARE) signaling pathway (AID 651741; active = well fitted activation curve with a large enough effect in the signal ratio; the % refers to the signal ratio; also: % of control where 0% means no effect). In outline: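 Seeding 2,000 ARE-bla HepG2 cells per well preceded a 5 h incubation at 37 C/5% CO2 and a 16 h compound exposure at 37 C. Beta-lactamase reporter activity was then quantified by fluorescence after 2 h with LiveBLAzer B/G FRET substrate.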

Where “and” joins values, the source holds several entries; their conditions need not be identical. Identical values can stand only once. Results filed as inconclusive are left out. Calls of active or inactive are those of the source. Unless noted, calls follow the shape of the full dose curve.

Peroxisome proliferator-activated receptor delta (Homo sapiens), sequence (Q03181 whole entry, looked up): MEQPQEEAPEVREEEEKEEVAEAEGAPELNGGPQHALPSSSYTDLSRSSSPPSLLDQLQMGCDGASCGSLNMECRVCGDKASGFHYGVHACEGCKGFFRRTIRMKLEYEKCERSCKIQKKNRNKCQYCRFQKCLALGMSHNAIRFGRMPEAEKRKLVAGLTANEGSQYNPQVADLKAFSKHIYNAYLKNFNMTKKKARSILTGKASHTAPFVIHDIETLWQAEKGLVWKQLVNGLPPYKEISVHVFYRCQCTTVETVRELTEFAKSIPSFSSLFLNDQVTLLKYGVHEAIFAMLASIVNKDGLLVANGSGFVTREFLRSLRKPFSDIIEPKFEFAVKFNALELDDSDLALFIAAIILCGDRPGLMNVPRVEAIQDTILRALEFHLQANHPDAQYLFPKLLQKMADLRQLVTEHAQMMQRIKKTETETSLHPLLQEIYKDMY
Vitamin D3 receptor (Homo sapiens), sequence (P11473 whole entry, looked up): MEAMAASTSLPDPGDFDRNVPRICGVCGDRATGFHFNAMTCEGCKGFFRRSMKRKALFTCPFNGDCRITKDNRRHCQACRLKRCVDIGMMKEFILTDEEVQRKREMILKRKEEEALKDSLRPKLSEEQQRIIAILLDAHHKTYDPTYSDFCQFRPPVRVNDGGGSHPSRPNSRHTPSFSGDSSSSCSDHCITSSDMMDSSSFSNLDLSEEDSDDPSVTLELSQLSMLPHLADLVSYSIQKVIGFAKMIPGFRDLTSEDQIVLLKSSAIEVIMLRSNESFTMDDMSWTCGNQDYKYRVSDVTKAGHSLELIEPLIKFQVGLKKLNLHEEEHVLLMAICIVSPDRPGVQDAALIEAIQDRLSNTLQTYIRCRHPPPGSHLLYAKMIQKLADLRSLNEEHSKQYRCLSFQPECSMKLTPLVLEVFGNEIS
Peroxisome proliferator-activated receptor gamma (Homo sapiens), sequence (P37231 whole entry, looked up): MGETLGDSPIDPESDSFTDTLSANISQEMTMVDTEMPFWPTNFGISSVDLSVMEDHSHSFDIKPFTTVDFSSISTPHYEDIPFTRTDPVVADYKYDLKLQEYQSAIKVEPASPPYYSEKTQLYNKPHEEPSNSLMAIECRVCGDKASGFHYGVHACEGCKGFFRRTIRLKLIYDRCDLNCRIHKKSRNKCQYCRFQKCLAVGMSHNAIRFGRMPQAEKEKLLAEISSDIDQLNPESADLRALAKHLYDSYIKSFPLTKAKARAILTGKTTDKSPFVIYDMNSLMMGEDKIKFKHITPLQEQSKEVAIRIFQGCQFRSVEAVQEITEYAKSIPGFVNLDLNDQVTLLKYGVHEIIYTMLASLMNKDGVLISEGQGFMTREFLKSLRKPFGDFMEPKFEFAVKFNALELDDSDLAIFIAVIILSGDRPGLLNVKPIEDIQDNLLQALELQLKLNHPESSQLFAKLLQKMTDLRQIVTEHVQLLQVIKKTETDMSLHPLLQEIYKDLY
Glucocorticoid receptor (Homo sapiens), sequence (P04150 whole entry, looked up): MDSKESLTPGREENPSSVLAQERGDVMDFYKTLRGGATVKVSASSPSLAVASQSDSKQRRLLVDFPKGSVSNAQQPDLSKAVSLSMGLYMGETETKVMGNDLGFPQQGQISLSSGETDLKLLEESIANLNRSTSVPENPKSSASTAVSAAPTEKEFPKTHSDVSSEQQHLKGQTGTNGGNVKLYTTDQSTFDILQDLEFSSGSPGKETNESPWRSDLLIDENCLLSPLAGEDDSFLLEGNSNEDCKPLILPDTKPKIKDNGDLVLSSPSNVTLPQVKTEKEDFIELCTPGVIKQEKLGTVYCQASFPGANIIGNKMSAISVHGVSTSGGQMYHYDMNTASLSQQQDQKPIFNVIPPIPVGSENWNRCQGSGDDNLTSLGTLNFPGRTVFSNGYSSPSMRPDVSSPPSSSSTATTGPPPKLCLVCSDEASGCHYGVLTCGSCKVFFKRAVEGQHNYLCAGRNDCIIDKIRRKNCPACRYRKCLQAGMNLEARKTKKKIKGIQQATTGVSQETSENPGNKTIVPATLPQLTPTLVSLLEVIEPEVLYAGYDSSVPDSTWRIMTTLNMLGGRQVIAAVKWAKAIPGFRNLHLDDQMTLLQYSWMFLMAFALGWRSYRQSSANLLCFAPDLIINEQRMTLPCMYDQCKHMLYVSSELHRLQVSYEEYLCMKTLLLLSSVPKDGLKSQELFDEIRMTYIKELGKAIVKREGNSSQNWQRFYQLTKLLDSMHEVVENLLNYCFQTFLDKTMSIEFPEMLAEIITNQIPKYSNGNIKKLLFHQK
Voltage-gated inwardly rectifying potassium channel KCNH2 (Homo sapiens), sequence (Q12809 whole entry, looked up): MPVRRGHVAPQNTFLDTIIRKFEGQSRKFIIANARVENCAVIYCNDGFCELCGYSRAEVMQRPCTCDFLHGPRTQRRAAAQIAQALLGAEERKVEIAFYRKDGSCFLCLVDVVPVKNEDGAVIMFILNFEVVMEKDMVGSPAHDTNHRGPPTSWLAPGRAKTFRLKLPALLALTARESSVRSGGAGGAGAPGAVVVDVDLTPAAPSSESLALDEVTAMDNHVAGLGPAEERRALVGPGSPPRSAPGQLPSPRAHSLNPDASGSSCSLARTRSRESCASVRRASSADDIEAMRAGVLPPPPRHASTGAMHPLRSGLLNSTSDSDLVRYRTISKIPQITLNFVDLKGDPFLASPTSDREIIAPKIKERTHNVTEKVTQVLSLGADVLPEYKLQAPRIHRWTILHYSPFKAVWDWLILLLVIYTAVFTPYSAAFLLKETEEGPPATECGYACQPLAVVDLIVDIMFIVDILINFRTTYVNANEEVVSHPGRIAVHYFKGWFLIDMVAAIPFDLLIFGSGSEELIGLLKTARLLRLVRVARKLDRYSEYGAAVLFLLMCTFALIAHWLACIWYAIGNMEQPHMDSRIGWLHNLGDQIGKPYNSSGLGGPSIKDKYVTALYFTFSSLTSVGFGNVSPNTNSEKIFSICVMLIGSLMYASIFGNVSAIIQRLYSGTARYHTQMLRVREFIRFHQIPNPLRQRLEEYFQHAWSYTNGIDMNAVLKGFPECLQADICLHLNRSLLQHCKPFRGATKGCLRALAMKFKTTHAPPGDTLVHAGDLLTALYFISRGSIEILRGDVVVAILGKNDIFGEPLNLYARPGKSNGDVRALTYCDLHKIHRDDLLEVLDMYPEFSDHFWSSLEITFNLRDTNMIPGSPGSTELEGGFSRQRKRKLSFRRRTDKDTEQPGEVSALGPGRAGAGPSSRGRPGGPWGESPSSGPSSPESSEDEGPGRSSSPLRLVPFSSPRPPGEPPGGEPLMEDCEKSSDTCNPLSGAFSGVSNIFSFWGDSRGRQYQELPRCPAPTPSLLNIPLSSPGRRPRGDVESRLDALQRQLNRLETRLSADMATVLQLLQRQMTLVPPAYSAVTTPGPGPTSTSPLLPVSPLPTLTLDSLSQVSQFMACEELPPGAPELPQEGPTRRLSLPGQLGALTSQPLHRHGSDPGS

For the molecule `C=CCCC`, the call in [1], in [4], in experiment [5], in experiment [7] and in experiment [8] was inactive. Also, the max response is 0.0312% in experiment [2], -12.1% in experiment [6], 2.87% in [9] and 8.21% (inactive) in experiment [10]. Also, the Potency result in [3] was “inactive”. Moreover, the activity change % (negative = inhibition) in experiment [11] was 20.1% (inactive). Also, the activation was -0.508% (inactive) in [12] and -0.388% (inactive) in experiment [13].
Consider `OC(CCl)CCl`, for which the molecule was classed as inactive in experiment [1], in [14], in [15], in [4], in experiment [5] and in [7]. Moreover, in experiment [8], the molecule was classed as inactive. Besides, the max response in experiment [6] is -16.7%; in experiment [9], -12.4%; in experiment [10] it was -2.39% (inactive). Further, the activity change % (negative = inhibition) in experiment [11] is 2.68% (inactive). In addition, the Potency result in experiment [16] and in [17] was “inactive” each time. The activation was -1.36% (inactive) in experiment [12] and 1.2% (inactive) in [13].
Turning to `CCCCC(CC)COCC1CO1` (stereo not drawn), the molecule was called inactive in experiment [1], in [14], in [4], in experiment [5], in experiment [7] and in [8]. Moreover, the max response in experiment [6] was -2.88%; in experiment [9] it was 2.35%; in experiment [10] it was 9.33% (inactive). The activity change % (negative = inhibition) in experiment [11] is 1.98% (inactive). The Potency result in [16] and in experiment [17] was “inactive” each time. Further, the activation in experiment [13] was 0.588% (inactive).
Regarding `CCCCCNCCCCC`, the max response in experiment [2] was -18.6%; in experiment [6] it was 1.44% and -10.1%; in experiment [9], -1.51% and -1.45%; in [10], 4.32% (inactive) and 13.3% (inactive). The Potency entry in experiment [3], in [16] and in experiment [17] was “inactive” throughout. Besides, the molecule was classed as inactive in experiment [14], in [4], in experiment [5], in [7] and in experiment [8]. In addition, the activity change % (negative = inhibition) in experiment [11] was -1.69% (inactive) and -17.1% (inactive). Also, the activation in experiment [12] was -2.16% (inactive) and -1.29% (inactive).
Regarding `Cc1cc(C2(c3cc(C)c(O)cc3C)OS(=O)(=O)c3ccccc32)c(C)cc1O`, the result in [1], in experiment [14], in experiment [7] and in [8] was inactive. Also, the max response in experiment [6] was -3.17%; in experiment [9] it was -12.4%; in experiment [10], 0.408% (inactive). The activity change % (negative = inhibition) in experiment [11] was -15% (inactive). For the same molecule, in experiment [16], the Potency result is “inactive”. Also, in experiment [12], the activation is -5.82% (inactive).
Regarding `Nc1nc(CC(=O)O)cs1`, the result in experiment [1], in experiment [14], in experiment [15], in experiment [5], in experiment [7] and in [8] was inactive. Moreover, the results for the max response in experiment [6] and in experiment [9] were -4.19% and -14%, respectively. The activity change % (negative = inhibition) in [11] was 1.64% (inactive). The Potency result in experiment [16] and in experiment [17] was “inactive” each time. Further, the activation in experiment [12] was -1.45% (inactive).
For `O=C(O)CNC(=O)c1ccc(CO)o1`, the max response was 35.1% in [2], -18.2% in [6], 2.84% in experiment [9] and -8.36% (inactive) in experiment [10]. The Potency entry in experiment [3] and in [17] was “inactive” each time. In addition, the outcome in [14], in experiment [15], in experiment [7] and in experiment [8] was inactive. Moreover, the activity change % (negative = inhibition) in experiment [11] is -8.36% (inactive). For the same molecule, the activation in experiment [12] is -3.47% (inactive); in experiment [13], 0.936% (inactive).
Take `ON=C1CCCCC1`: the max response in experiment [2] was -2.32%; in [6], -11.2%; in [9], 5.82%; in experiment [10] it was 4.41% (inactive). The Potency entry in experiment [3] and in [16] was “inactive” each time. In addition, the outcome in [14], in experiment [15], in experiment [4], in [5], in experiment [7] and in [8] was inactive. Besides, the activity change % (negative = inhibition) in experiment [11] was 8.44% (inactive). Also, the activation in experiment [12] is -1.24% (inactive); in experiment [13], -0.0489% (inactive).
As for `Cc1ccccc1C#N`, the max response in [2] was -5.92%; in experiment [6], -8.62%; in [9], -10.7%. The Potency entry in experiment [3], in experiment [16] and in [17] was “inactive” each time. The call in [14], in experiment [4], in experiment [5], in experiment [7] and in [8] was inactive. Moreover, the activity change % (negative = inhibition) in experiment [11] was 4.81% (inactive). Further, the activation in experiment [12] was -0.804% (inactive).
